TIM10 inh: inhibits growth of TIM10 yeast strain. AID 463195. hit rate 1.4% among 330,000. inhibition, % at 10 µM. S. cerevisiae TIM10 strain growth, BacTiter-Glo luminescence, 24 h;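 active = inhibition of 40% or more at the single tested concentration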;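 also: wild-type TIM10 isogenic control strain grown at permissive 25 °C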
SKKanGAS inh: blocks kanamycin growth of S. pyogenes SKKanGAS strain; BacTiter-Glo, 6 h; inhibition, % at 7.5 µM; hit rate 1.3% among 300,000; AID 1662;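 active = mean replicate score, as percent of positive control median, at least 50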;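 also: strain carries kanamycin resistance gene driven by streptokinase promoter and grows in 40 µg/ml kanamycin; loss of luminescence reflects streptokinase promoter inhibition or plain growth inhibition; 0% = median of DMSO wells and 100% = positive control at its reference dose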
tim10-1 inh: tim10-1 yeast growth inhibition | S. cerevisiae tim10-1 ts strain growth, BacTiter-Glo, 24 h | hit rate 2.2% among 330,000 | inhibition, % at 20 µM | AID 463190;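 active = inhibition of at least 40%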;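 also: mutant grown at 25 °C; 0% = DMSO wells with yeast and 100% = wells holding no yeast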
NALP3 yeast inh: inhibitors of NALP3 inflammasome in yeast; Yeast reconstituted NLRP3/ASC/caspase-1, beta-gal luminescence, 24 h; inhibition, % at 10 µM; hit rate 0.39% among 330,000; AID 2825;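 active = inhibition of 50% or more; inactive = inhibition below 50%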;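 also: plate controls were induced DMSO wells for no effect and uninduced yeast grown without galactose for full effect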
tim23-1 inh: tim23-1 yeast growth inhibition; inhibition, % at 20 µM; AID 463212; hit rate 1.3% among 330,000; S. cerevisiae tim23-1 growth, BacTiter-Glo luminescence, 24 h;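 active = growth inhibition of the mutant yeast at or above 50%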;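 also: temperature-sensitive mutant grown at 25 °C; plate controls were DMSO-treated mutant yeast for no effect and medium wells lacking yeast for full effect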
TIM10 conf: confirmation of TIM10 yeast growth inhibitors; shares compounds with TIM10 inh; S. cerevisiae tim10 strain growth, BacTiter-Glo luminescence, 24 h; inhibition, % at 10 µM; hit rate 63% among 4,600; AID 463215;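 active = inhibition of yeast growth at or above a set limit in either of two replicates at 10 µM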;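 also: this counterscreen used the strain with wild-type TIM10; 0% = yeast with DMSO and 100% = medium wells lacking yeast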
tim23-1 conf: confirmation of tim23-1 mutant yeast growth inhibitors. S. cerevisiae tim23-1 growth, BacTiter-Glo luminescence, 24 h. AID 463218. shares compounds with tim23-1 inh. inhibition, % at 20 µM. hit rate 83% among 4,400;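 active = inhibition above about 39% in either of two replicate wells at 20 µM, limit read from the data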;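 also: temperature-sensitive tim23-1 mutant grown at 25 °C; 0% = DMSO wells with yeast and 100% = medium wells without yeast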
The depositor's hits bear a star; · = no result shown. An excerpt weighted towards active compounds, which were near 4.6% of everything screened.

SMILES | TIM10 inh | SKKanGAS inh | tim10-1 inh | NALP3 yeast inh | tim23-1 inh | tim23-1 conf | others
S=c1[nH]nc(COc2ccc(Cl)cc2)n1-c1ccc(Cl)cc1 | 36 | 10 | 27 | 13 | 51* | 41*
CNC(=S)N/N=C(\C)c1ccc(C(C)(C)C)cc1 | 48* | -14 | 31 | 27 | 50* | 38 | TIM10 conf=0
O=C(NCC(O)c1ccc([N+](=O)[O-])cc1)C1=COCCO1 (centres undefined) | 6 | · | -13 | 17 | 2 | ·
O=c1[nH]cnc2c1c(-c1ccccc1)cn2-c1ccc(Br)cc1 | 42* | 4 | 31 | -63 | 43 | · | TIM10 conf=38*
O=C(c1cc2cc(F)ccc2[nH]1)N1CCN(c2cccc(Cl)c2)CC1 | 15 | 12 | 10 | 10 | 12 | ·
O=C(COC(=O)/C=C/c1ccc(OC(F)F)cc1)Nc1ccc2[nH]c(=O)[nH]c2c1 | -2 | · | 6 | 7 | 9 | ·
N/C(=N\OC(=O)c1ccc(Cl)cc1[N+](=O)[O-])c1ccccn1 | 62* | -1 | 7 | 9 | 77* | 71* | TIM10 conf=71*
Cc1c(Cc2ccccc2)sc(/N=C/c2c(O)ccc3ccccc23)c1C(N)=O | 21 | 35 | 17 | -27 | 37 | ·
CCCc1ccc(O)c(N=Cc2cc(Br)cc(OCC)c2O)c1 | 43* | 11 | 37 | 32 | 57* | 74* | TIM10 conf=33*
CCC1CCCCN1S(=O)(=O)c1ccc(NC(=O)C2CCN(C(=O)c3ccco3)CC2)cc1 (centres undefined) | -2 | 3 | 10 | 5 | 15 | ·
CCc1ccc(NC2=CC(=O)C(=O)c3ccccc32)cc1 | 25 | · | 8 | 36 | 2 | ·
C=CCNC(=S)N/N=C(\C)c1ccccn1 | -16 | 81* | 9 | 21 | 61* | 51*
CS(=O)(=O)c1ccc(Cl)c(NC(=O)COC(=O)CNC(=O)c2ccc3ccccc3c2)c1 | -2 | -20 | 2 | 3 | 11 | ·
COc1ccc(/C=C2\SC(=O)N(CCNC(=O)Cn3cnnn3)C2=O)cc1 | -349 | -14 | -124 | -7 | -167 | ·
O=C1CS(=O)(=O)N(Cc2ccc(F)cc2)c2ccccc21 | 25 | · | 30 | · | 53* | 47*
COc1cc(OC)cc(C(=O)Nc2nnc(-c3cccnc3)o2)c1 | -32 | -2 | 20 | -24 | -1 | ·
Nc1ccc(-c2nc3c(ccc4ccccc43)[nH]2)cc1 | 66* | 14 | 5 | 23 | 58* | 52* | TIM10 conf=66*
COc1ccc2cc3cc(C(=O)N4CCN(Cc5ccc6c(c5)OCO6)CC4)oc3nc2c1 | 40* | 9 | 39 | 37 | 68* | 83* | TIM10 conf=-3
Oc1c(Br)cc(Br)cc1CNc1ccccn1 | 51* | 15 | 18 | 46 | 67* | 74* | TIM10 conf=20
C[C@@]12C(=O)Nc3ccc(F)cc3C(=O)N1[C@H]1c3cc(Cl)ccc3OC[C@@H]1[C@@H]2c1ccccc1 | 23 | · | 20 | -7 | 54* | 54*
O=C(COc1ccc2c3c(c(=O)oc2c1)CCC3)NCc1cccnc1 | 4 | -3 | 12 | 23 | 10 | ·
O=C(CCc1ccccc1)NC(=S)Nc1cccc(Br)c1 | 48* | 40 | 37 | 2 | 42 | · | TIM10 conf=-16
CCOc1ccc(-n2cc(-c3ccccc3)c3c(N4CCOCC4)ncnc32)cc1 | 4 | 28 | 35 | -2 | 20 | ·
O=C(NC(=S)NNC(=O)c1ccccc1O)c1ccccc1 | 49* | 93* | 11 | 46 | 62* | -28 | TIM10 conf=42*
COc1ccccc1NS(=O)(=O)c1cccc(NS(=O)(=O)c2cc(C(=O)O)ccc2OC)c1 | 2 | · | 15 | 9 | 10 | ·
SMILES | TIM10 inh | SKKanGAS inh | tim10-1 inh | NALP3 yeast inh | tim23-1 inh | tim23-1 conf | others
C[C@]12CC[C@H](O)CC1=CCC1C2CC[C@@]2(C)C1CC[C@@H]2NC(=O)[C@@H](N)Cc1ccccc1 (some centres undefined) | 55* | · | 34 | 46 | 58* | 55* | TIM10 conf=60*
O=C1C(=O)N(C/C=C/c2ccccc2)c2ccccc21 | 15 | -1 | 23 | 19 | 76* | -19
O=S(=O)(Nc1ccc2oc(-c3ccccc3)nc2c1)c1ccccc1 | 45* | -15 | 37 | 26 | 74* | 66* | TIM10 conf=36*
Cc1ccc(NC(=O)c2ccccc2)s1 | 58* | -2 | 26 | 3 | 55* | 74* | TIM10 conf=38*
CCOC(=O)c1c(-c2ccccc2)oc2ccc(OCC)cc12 | -6 | 2 | 18 | 11 | -5 | ·
CCOC(=O)C1=C(C)N=C2SC(C(=O)OC)=CC(=O)N2C1c1cccc(OC)c1 (centres undefined) | 11 | 16 | 13 | 15 | 20 | ·
Cc1ccc2nc(NC(=O)COC(=O)c3ccccn3)sc2c1 | 43* | 1 | 19 | -11 | 59* | 70* | TIM10 conf=26
COc1cccc(CCNC(=O)C2CCC(=O)N(C3CC3)C2)c1OC (centres undefined) | 1 | 2 | -3 | 0 | -4 | ·
Cc1ccccc1-c1noc(-c2ccc(O)cc2)n1 | 48* | 12 | 31 | 21 | 88* | 73* | TIM10 conf=62*
CCCc1ccc(C(=O)O/N=C(\N)c2ccccn2)cc1 | 52* | 15 | 34 | 32 | 51* | 57* | TIM10 conf=64*
O=C(NC1=C(Nc2ccc(Cl)cc2)C(=O)c2ccccc2C1=O)c1ccccc1 | 21 | 42 | 9 | 38 | 10 | ·
CC1Oc2ccccc2OC1(O)c1ccc2ccccc2n1 (centres undefined) | 5 | 4 | 9 | 27 | 25 | ·
CCOCC(=O)Nc1cc(C(=O)Nc2ccccc2)ccc1Cl | 54* | -1 | 19 | 6 | 60* | 67* | TIM10 conf=45*
CC(=O)n1cc(C(C[N+](=O)[O-])SCCN)c2ccccc21 (centres undefined) | 91* | -1 | 23 | 43 | 89* | -31 | TIM10 conf=92*
Cc1ccc(-c2cc(-c3ccccc3Cl)[nH]n2)c(O)c1 | 51* | 110* | 25 | 25 | 65* | 9 | TIM10 conf=65*
COCCOC(=O)C1=C(C)OC(N)=C(C#N)C1c1cc2cccc(C)c2nc1Cl (centres undefined) | 29 | 1 | 35 | 14 | 44 | ·
COc1ccccc1C(=O)NNC(=O)C(=O)NC1CCCCC1 | 2 | 0 | -43 | -6 | -19 | ·
Cc1ccccc1[C@]1(C)ON(c2ccccc2C(F)(F)F)C1=O | 31 | · | 9 | 35 | 53* | 58*
Cn1c(N2CCOCC2)nc2c1c(=O)n(Cc1ccc(Cl)c(Cl)c1)c(=O)n2C | 15 | · | 37 | 43 | 55* | 38
OC(COc1ccc(Cl)c2ccccc12)CN1CCN(c2ccccn2)CC1 (centres undefined) | 7 | 11 | 1 | 49 | 63* | 4
CN(Cc1ccc(Br)s1)C(=O)CNC(=O)c1ccc2c(c1)OCO2 | 2 | · | -7 | 15 | 2 | ·
Cc1ccc(-c2cc(-c3ccc(C)cc3O)[nH]n2)cc1 | 33 | 35 | 9 | 22 | 41 | ·
Oc1ccc(N=C/C=C/c2ccc(Br)cc2)cc1-c1nc2ccccc2s1 | 30 | 20 | 23 | 25 | 64* | 44*
C=CCC1(C#N)C(SC)=NC2=C(C(=O)CC(C)(C)C2)C1c1ccc(Br)cc1 (centres undefined) | 44* | 10 | 39 | 14 | 55* | 43* | TIM10 conf=32*
CC1=CC(C)(C)NC(=S)N1C(C)c1ccccc1 (centres undefined) | 46* | 6 | 24 | 6 | 62* | 33 | TIM10 conf=28
